Out of some 16,000 compounds screened, about 5,800 (36%) were called active. Inconclusive results (about 23%) are left out. The list shows a part of the results. A number with no mark means an inactive call. Calls follow the shape of the dose curve; as a rule, active = well fitted curve in the direction sought with a large enough effect; inconclusive = small, poorly fitted or top-dose-only effect, or effect the other way; inactive = no such curve, though single readings can be large or run the other way.
target: Cytochrome P450 2C19 (Homo sapiens) (UniProt P33261); test: Cytochrome panel assay with activity outcomes; details: recombinant CYP, pro-luciferin dealkylation, luminescence, p450-cyp2c19; series mostly up to 57.1 µM; activity, negative = inhibition: at the top concentration
Sequence (P33261 whole entry, looked up): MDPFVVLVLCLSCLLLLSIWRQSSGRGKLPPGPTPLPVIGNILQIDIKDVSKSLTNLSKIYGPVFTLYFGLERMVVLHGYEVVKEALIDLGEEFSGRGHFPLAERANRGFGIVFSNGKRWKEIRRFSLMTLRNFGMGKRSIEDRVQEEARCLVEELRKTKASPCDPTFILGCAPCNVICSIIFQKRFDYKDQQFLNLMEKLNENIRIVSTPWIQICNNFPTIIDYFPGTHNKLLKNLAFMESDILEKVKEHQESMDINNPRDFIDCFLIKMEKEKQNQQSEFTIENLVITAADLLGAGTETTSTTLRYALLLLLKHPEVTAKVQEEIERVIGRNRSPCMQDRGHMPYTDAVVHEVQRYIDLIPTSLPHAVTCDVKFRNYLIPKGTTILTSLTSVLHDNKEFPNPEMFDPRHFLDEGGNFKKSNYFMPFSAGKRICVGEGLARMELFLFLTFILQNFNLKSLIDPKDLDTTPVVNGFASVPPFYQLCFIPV
Protocol: The P450 gene superfamily is involved in the metabolism and clearance of xenobiotics. This assay used various human CYP P450 isozymes to measure the dealkylation of various pro-luciferin substrates to luciferin. The luciferin is then measured by luminescence after the addition of a luciferase detection reagent. Pro-luciferin substrate concentration in the assay was equal to its KM for its CYP P450 isozyme. Inhibitors and some substrates limit the production of luciferin, and decrease measured luminescence.
NCGC Assay Protocol Summary:
1, Reagent, 2 uL, Isozyme and Pro-Luciferin
2, Library compounds, 23 nl, 40 uM to 0.24 nM dilution series
3, Controls, 23 nl, Isozyme specific inhibitor
4, Reagent, 2 uL, NADPH regeneration solution
5, Incubation time, 60 min, Isozyme specific temperature
6, Reagent, 4ul, Detection reagent
7, Incubation time, 20 min, Isozyme specific temperature
8, Detection, 1 sec, ViewLux luminescent read
The luciferase-based P450-GloTM Screening Systems were obtained from Promega (Madison, WI) for CYP 1A2 (V9770), CYP 2C9 (V9790), CYP2 C19 (V9880), CYP 2D6 (V9890), and CYP 3A4 Luciferin-PPXE (V9910) and were adapted for 1,536-well microplates and an automated protocol. The control compounds furafylline for 1A2 (F124), sulfaphenazole for CYP 2C9 (S0758), ketoconazole for CYP 2C19 (K1003), quinidine for 2D6 (Q3625), and ketoconazole for 3A4 (K1003) were purchased from Sigma Aldrich (St. Louis, MO). Recombinant P450 enzymes were obtained from baculovirus constructs expressed in insect cells (BD/Gentest).
Medium-binding white solid Kalypsys plates used. Mixtures kept on ice. 1A2: 10 nM 1A2, 100 uM Luc-ME, 100 mM KPO4; 2C9: 10 nM 2C9, 100 uM Luc-H, 25 mM KPO4; 2C19: 5 nM 2C19, 10 uM Luc-H EGE, 50 mM KPO4; 2D6: 5 nM 2D6, 30 uM Luc-ME EGE, 100 mM KPO4; 3A4: 10 nM, 25 uM Luc-PPXE. All amounts are reflected in their final concentration, working concentration is 2x.
NADPH regeneration solution: 1.3 mM NADP+, 3.3 mM glucose-6-phosphate, 3.3 mM MgCl2, 0.4 U/mL glucose-6-phosphate dehydrogenase for all isozymes, 200 mM KPO4 for 3A4. Mixture prepared at RT but kept on ice during automated run.
RT incubation in auxilliary plate hotel for 1A2, 2D6, and 3A4; 37C for 2C9 and 2C19.
Keywords: P450, CYP1A2, CYP2C19, CYP2C9, CYP2D6, CYP3A4, Luciferase, MLSMR, MLSCN, NIH Roadmap, qHTS, NCGC
% is scaled to controls: 0 for no effect and ±100 for the full control effect.

SMILES | activity, negative = inhibition | AC50
C[C@@H]1O[C@@H](O[C@H]2C[C@@H](O)[C@]3(CO)[C@@H]4[C@@H](O)C[C@]5(C)[C@H]([C@@H]6COC(=O)C6)CC[C@@]5(O)[C@H]4CC[C@@]3(O)C2)[C@H](O)[C@H](O)[C@@H]1O | 10.9% | –
CNCCCc1ccccc1 | -25% | –
O=c1c(O)c(-c2ccc(O)c(O)c2)oc2cc(O)cc(O)c12 | 18.3% | –
c1ccc(CN2CCC3(CCNCC3)CC2)cc1 | – | 5.01 µM (active)
CN1CCN(c2ccc([N+](=O)[O-])c(N/N=C3\CN4CCC3CC4)c2)CC1 | – | 7.08 µM (active)
C[C@]12CC[C@H]3c4ccc(O)cc4CC[C@@H]3[C@H]1CC[C@@H]2OC(=O)CCc1ccccc1 | -66% [at 11.4 µM] | –
C[C@@H]1O[C@H]1P(=O)(O)O | 28.4% | –
CNC(C)Cc1ccccc1Sc1ccc(O)cc1 (stereo not given) | – | 10 µM (active)
CNC(C)(C)Cc1ccccc1 | 31.5% [at 25.6 µM] | –
CC(=NCc1ccco1)c1c(O)n(-c2ccccc2)c(=O)[nH]c1=O | – | 10 µM (active)
CN1C[C@H](C(=O)N[C@@]2(C)O[C@@]3(O)[C@H]4CCCN4C(=O)[C@@H](Cc4ccccc4)N3C2=O)C=C2c3cccc4[nH]cc(c34)C[C@@H]21 | 13.1% [at 11.4 µM] | –
c1csc(CN2CCCC3(CCNCC3)C2)n1 | -39.6% | –
Cc1c2cc[n+](CCN3CCCCC3)cc2c(C)c2c1[nH]c1ccc(O)cc12 | 17.2% [at 11.4 µM] | –
Cc1cc[c]([Sb]2[O][C@H]([C@H](O)[C@H](O)C(=O)O)[C@@H](CO)[O]2)cc1 | 30.4% [at 11.4 µM] | –
CCCCn1c(O)c(C(CC)=Nc2ccc(OC)cc2OC)c(=O)[nH]c1=O | – | 15.8 µM (active)
C[N+](C)(C)CCCCCCCCCC[N+](C)(C)C | – | inactive
O=C(O)c1ccccc1Nc1cccc(C(F)(F)F)c1 | – | inactive
C[C@H]1CCCC=CC2C[C@H](O)C[C@@H]2[C@H](O)/C=C\C(=O)O1 (stereo not given in full) | -16.3% | –
O=c1cc(-c2ccc(O)c(O)c2)oc2cc(O)cc(O)c12 | – | inactive
N[C@H](Cc1c[nH]c2ccccc12)P(=O)(O)O | 13.8% [at 11.4 µM] | –
CC[C@@H]1[C@@H]2C[C@H]3[C@H]4N(C)c5ccccc5[C@@]45C[C@@H]([C@@H]2[C@@H]5O)N3[C@H]1O | 7.83% [at 25.6 µM] | –
CC(C)n1cnc2c(C(=O)N[C@H]3CN4CCC3CC4)cc(Cl)cc21 | – | 1 µM (active)
N[C@@H](CP(=O)(O)O)C(=O)O | 9.32% [at 11.4 µM] | –

SMILES | activity, negative = inhibition | AC50
CC(NCc1ccc(Cl)cc1)C(O)c1ccccc1 (stereo not given) | – | 0.355 µM (active)
O=C(O)CP(=O)(O)c1ccc(Cl)cc1 | -4.15% | –
CCCN(CCC)C(=O)Cc1c(-c2ccc(Cl)cc2)nc2c(Cl)cc(Cl)cn12 | 16.9% | –
N[C@@]1(C(=O)O)CC[C@H](C(=O)O)C1 | – | inactive
CN1C(=O)C(=Cc2ccccc2Oc2ccc(Cl)c(F)c2)C(=O)N(C)C1=O | – | 3.55 µM (active)
OCc1cnc[nH]1 | -19.3% | –
CC(C)CN1CC2(CCN(C(=O)Oc3ccccc3)CC2)C1 | 3.45% | –
Clc1ccccc1-c1cncnc1NCCc1cnc[nH]1 | – | 0.0126 µM (active)
N[C@H](Cc1ccc2oc3cc(=O)c4ccccc4c-3nc2c1)C(=O)O | -35.8% [at 11.4 µM] | –
COc1ccc(CCNc2cc(-c3ccccc3)nc3ncnn23)cc1 | – | 11.2 µM (active)
c1ccc([C@H]2CNCc3ccccc32)cc1 | – | inactive
CC1(C)N=C(N)N=C(N)N1c1cccc(C(=O)Nc2ccc(S(=O)(=O)F)cc2)c1 | 25.1% [at 11.4 µM] | –
Cc1ccc(C2(c3ccc(C)c(O)c3C)CCN(C)CC2)c(C)c1O | 2.67% [at 11.4 µM] | –
Cc1nc2ccccc2cc1C[N+]12CN3CN(CN(C3)C1)C2 | -23.7% [at 11.4 µM] | –
CN=C(NC#N)NCCSCc1nc[nH]c1C | – | 31.6 µM (active)
Oc1ccc2c3c1O[C@H]1c4[nH]c5c(c4C[C@@]4(O)[C@@H](C2)N(CC2CC2)CC[C@]314)C[C@]1(O)[C@H]2Cc3ccc(O)c4c3[C@@]1(CCN2CC1CC1)[C@@H]5O4 | -41.7% | –
CC(C)NP(=O)(NC(C)C)OP(=O)(NC(C)C)NC(C)C | -22.2% | –
C[N+]1(C)[C@@H]2CC[C@H]1CC(OC(=O)[C@@H](CO)c1ccccc1)C2 (stereo not given in full) | – | inactive
CCNC[C@H](O)c1cccc(O)c1 | -8.41% [at 25.6 µM] | –
COc1ccc2c(c1)[C@]13CCCC[C@@H]1[C@H](C2)N(C)CC3 | -9.18% | –
CC(C)NC(=O)N1CCC2(CC1)CCN(C(=O)Oc1ccccc1)CC2 | 1.3% | –
C[C@H]1CC[C@@]2(NC1)O[C@@H]1C[C@@H]3[C@@H]4CC=C5C[C@@H](O)CC[C@]5(C)[C@@H]4CC[C@]3(C)[C@H]1[C@@H]2C | 15.9% [at 11.4 µM] | –
